Laboratory results taken from PubChem BioAssay (EPA / NIEHS).
Inconclusive results are not listed. Activity calls are given as the source filed them. Rule for the calls: active = hit-call score of the fitted dose curve at least 0.9, where 1 is the maximum; inconclusive = response in the unintended direction; inactive = score below 0.9.

What was measured:
[1] = biological target: Retinoic acid receptor alpha (Homo sapiens) (UniProt P10276); assay: NVS_NR_hRARa_Agonist: NovaScreen (NVS) Nuclear Receptor Binding Assay for human Retinoic Acid Alpha Receptor Agonism (RAR) (AID 2283361)
In short: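 Agonist-mode TR-FRET binding format using extracted protein, measured at 2 h post-dosing. Initial duplicate single-point screen at 25 uM preceded concentration series for actives; activity was normalized to DMSO baseline.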

[2] = biological target: guinea pig Sigma Receptor, Non-selective Binding, SIGMAR1 (gene 100135589) (UniProt Q60492); assay: NVS_OR_gSIGMA_NonSelective: NovaScreen (NVS) Nuclear Receptor Binding Assay for guinea pig Sigma Receptor, Non-selective Binding (AID 2283367)
In short: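 Guinea pig brain membrane sigma sites were labelled with a radioligand, and bound radioactivity was counted after filtration 1 h post-dose. Compounds were screened at 25 uM in duplicate, then retested as concentration series when active.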

[3] = biological target: human Thyroid Receptor Alpha (TRa), THRA (gene 7067) (UniProt P10827); assay: NVS_NR_hTRa_Antagonist: NovaScreen (NVS) Nuclear Receptor Binding Assay for human Thyroid Receptor Alpha Antagonism (TRa) (AID 2283362)
Procedure: NVS_NR_hTRa_Antagonist is a biochemical, single-readout assay that uses extracted gene-proteins in a cell-free assay. Measurements were taken 1 hour after chemical dosing in a 384-well plate.NVS_NR_hTRa_Antagonist is one of one assay component(s) measured or calculated from the NVS_NR_hTRa_Antagonist assay. It is designed to make measurements of enzyme-linked immunosorbent assay, a form of binding reporter, as detected with chemiluminescence signals by AlphaLISA immunoassay technology.Data from the assay component NVS_NR_hTRa_Antagonist was analyzed into 1 assay endpoint. This assay endpoint, NVS_NR_hTRa_Antagonist, was analyzed in the positive analysis fitting direction relative to DMSO as the negative control and baseline of activity. Using a type of binding reporter, loss-of-signal activity can be used to understand changes in the binding as they relate to the gene THRA. Furthermore, this assay endpoint can be referred to as a primary readout, because the performed assay has only produced 1 assay endpoint. To generalize the intended target to other relatable targets, this assay endpoint is annotated to the nuclear receptor intended target family, where the subfamily is non-steroidal.
Binding assays used specific radioligands (tritiated, iodinated) with non-radioactive competitive displacement ligands in agonist or antagonist protocols (as indicated) and various reference compounds and inhibitors to titrate specific binding to receptors and transporters. Most enzyme assays (CYPs, kinases, phosphatases, proteases, HDACs) used recombinant protein and specific substrates (fluorescence mostly, some colorimetric and radioactive) and inhibitors, followed by a biochemical separation of substrate and product. All assays for the biochemical HTS were initially run in duplicate at a single concentration (10 uM for CYP450 assays and 25 uM for all others). […] Each assay was run with positive and negative controls, and concurrent controls on every plate. The follow-up (secondary) screen tested active chemical-pairs in concentration series, as well as a few additional assays not tested in the primary screen, some selected negative inactives, and several cases re-run in the concentration series for confirmatory purposes.

[4] = biological target: Peroxisome proliferator-activated receptor gamma (Homo sapiens) (UniProt P37231); assay: NVS_NR_hPPARg: NovaScreen (NVS) Nuclear Receptor Binding Assay for human Peroxisome Proliferator-activated Receptor gamma (PPARg) (AID 2283370)
In short: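 Chemicals were tested first in duplicate at 25 uM, then in concentration series if active. Binding to cell-free PPARg protein was measured by fluorescence polarization after 2 h, with loss of signal scored against DMSO.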

[5] = biological target: human Adenosine Transporter (Adot), SLC29A1 (gene 2030) (UniProt Q99808); assay: NVS_TR_hAdoT: NovaScreen (NVS) Transporter Assay for human Adenosine Transporter (Adot) (AID 2283368)
In short: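 Binding displacement on U937 extracted protein, read 1 h post-dose by filtration and scintillation counting. Primary duplicate test at 25 uM, then singleton concentration series with 50 uM top; DMSO baseline.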

[6] = test system: guinea pig Dopamine Transporter (DAT), gene 100714898; assay: NVS_TR_gDAT: NovaScreen (NVS) Transporter Assay for guinea pig Dopamine Transporter (DAT) (AID 2283369);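 note: active compounds lower bound radioligand signal relative to DMSO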
In short: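 Scintillation counts of filter-retained radioligand report binding to guinea pig striatal membranes after 2 h. Activity scored as signal loss relative to DMSO, first at 25 uM in duplicate, then in concentration series to 50 uM.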

[7] = biological target: Nuclear receptor subfamily 1 group I member 2 (Homo sapiens) (UniProt O75469); assay: NVS_NR_hPXR: NovaScreen (NVS) Nuclear Receptor Binding Assay for human Pregnane X Receptor (PXR) (AID 2283365);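 note: a drop in FRET signal versus DMSO baseline means the compound binds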
In short: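 Human PXR protein, cell-free; compound added, incubated 2 h, TR-FRET read. Signal decrease vs DMSO = binding. Screened 25 uM duplicate, actives re-run as dilution series.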

[8] = biological target: human Serotonin Transporter (SERT), SLC6A4 (gene 6532) (UniProt P31645); assay: NVS_TR_hSERT: NovaScreen (NVS) Transporter Assay for human Serotonin Transporter (SERT) (AID 2283372)
In short: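 Human platelet membrane preparation; displacement of radioligand from serotonin transporter measured after 1 h by filtration and scintillation counting. Single 25 uM duplicate screen, then concentration series for actives, with DMSO as negative baseline.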

[9] = biological target: rat Androgen Receptor (AR), Ar (gene 24208) (UniProt P15207); assay: NVS_NR_rAR: NovaScreen (NVS) Nuclear Receptor Binding Assay for rat Androgen Receptor (AR) (AID 2283366)
In short: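 Actives from a duplicate single-concentration (25 uM) primary run went on to concentration series. Displacement of radioligand was counted by filtration and scintillation, 18 h post-dose, using prostate extracts from testosterone-pretreated rats, with DMSO as baseline.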

[10] = biological target: Glucocorticoid receptor (Homo sapiens) (UniProt P04150); assay: NVS_NR_hGR: NovaScreen (NVS) Nuclear Receptor Binding Assay for human Glucocorticoid Receptor (GR) (AID 2283363);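 for AC50: activity is loss of specific radioligand binding signal relative to DMSO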
In short: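 Compounds first tested in duplicate at 25 uM, actives followed up in concentration series. Binding to extracted GR protein measured as competitive radioligand displacement, filter scintillation read 16 h post-dosing, normalised to DMSO.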

Sequence of human Thyroid Receptor Alpha (TRa), THRA (gene 7067) (P10827 whole entry, looked up): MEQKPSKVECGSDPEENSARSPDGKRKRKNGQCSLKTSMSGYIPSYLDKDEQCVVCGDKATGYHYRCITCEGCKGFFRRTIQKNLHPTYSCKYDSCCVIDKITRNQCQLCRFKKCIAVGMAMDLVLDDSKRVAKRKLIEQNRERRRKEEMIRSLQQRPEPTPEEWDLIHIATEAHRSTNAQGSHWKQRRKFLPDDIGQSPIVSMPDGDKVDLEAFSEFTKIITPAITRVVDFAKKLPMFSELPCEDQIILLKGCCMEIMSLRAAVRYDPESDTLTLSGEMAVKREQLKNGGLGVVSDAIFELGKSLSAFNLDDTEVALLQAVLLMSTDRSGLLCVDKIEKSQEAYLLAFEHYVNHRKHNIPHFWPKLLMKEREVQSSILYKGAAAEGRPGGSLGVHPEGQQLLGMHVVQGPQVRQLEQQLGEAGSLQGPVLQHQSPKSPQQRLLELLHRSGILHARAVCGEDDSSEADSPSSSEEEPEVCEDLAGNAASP
Sequence of human Adenosine Transporter (Adot), SLC29A1 (gene 2030) (Q99808 whole entry, looked up): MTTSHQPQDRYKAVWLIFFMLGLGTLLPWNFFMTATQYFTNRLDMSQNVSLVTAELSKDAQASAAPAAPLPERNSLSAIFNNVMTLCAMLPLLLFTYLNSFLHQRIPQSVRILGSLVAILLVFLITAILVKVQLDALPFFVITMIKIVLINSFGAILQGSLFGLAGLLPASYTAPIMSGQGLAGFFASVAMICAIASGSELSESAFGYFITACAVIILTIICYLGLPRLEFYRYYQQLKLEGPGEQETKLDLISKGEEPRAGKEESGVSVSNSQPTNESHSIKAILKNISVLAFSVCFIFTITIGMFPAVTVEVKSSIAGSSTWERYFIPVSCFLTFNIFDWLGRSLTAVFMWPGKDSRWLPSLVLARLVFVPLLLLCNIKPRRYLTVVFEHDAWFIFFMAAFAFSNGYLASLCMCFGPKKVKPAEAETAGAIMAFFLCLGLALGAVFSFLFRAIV
Sequence of Nuclear receptor subfamily 1 group I member 2 (Homo sapiens) (O75469 whole entry, looked up): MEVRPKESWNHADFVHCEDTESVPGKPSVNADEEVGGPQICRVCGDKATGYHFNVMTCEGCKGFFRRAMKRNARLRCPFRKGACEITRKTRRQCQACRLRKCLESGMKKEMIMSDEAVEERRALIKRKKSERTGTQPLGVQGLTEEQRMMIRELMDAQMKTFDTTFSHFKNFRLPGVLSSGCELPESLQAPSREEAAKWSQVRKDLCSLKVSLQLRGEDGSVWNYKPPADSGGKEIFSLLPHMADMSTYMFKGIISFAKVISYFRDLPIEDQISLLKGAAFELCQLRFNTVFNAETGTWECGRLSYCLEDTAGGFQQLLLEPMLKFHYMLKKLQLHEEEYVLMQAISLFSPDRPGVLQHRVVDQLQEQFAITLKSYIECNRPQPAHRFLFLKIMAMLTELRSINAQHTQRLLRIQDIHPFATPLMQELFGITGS
Sequence of Glucocorticoid receptor (Homo sapiens) (P04150 whole entry, looked up): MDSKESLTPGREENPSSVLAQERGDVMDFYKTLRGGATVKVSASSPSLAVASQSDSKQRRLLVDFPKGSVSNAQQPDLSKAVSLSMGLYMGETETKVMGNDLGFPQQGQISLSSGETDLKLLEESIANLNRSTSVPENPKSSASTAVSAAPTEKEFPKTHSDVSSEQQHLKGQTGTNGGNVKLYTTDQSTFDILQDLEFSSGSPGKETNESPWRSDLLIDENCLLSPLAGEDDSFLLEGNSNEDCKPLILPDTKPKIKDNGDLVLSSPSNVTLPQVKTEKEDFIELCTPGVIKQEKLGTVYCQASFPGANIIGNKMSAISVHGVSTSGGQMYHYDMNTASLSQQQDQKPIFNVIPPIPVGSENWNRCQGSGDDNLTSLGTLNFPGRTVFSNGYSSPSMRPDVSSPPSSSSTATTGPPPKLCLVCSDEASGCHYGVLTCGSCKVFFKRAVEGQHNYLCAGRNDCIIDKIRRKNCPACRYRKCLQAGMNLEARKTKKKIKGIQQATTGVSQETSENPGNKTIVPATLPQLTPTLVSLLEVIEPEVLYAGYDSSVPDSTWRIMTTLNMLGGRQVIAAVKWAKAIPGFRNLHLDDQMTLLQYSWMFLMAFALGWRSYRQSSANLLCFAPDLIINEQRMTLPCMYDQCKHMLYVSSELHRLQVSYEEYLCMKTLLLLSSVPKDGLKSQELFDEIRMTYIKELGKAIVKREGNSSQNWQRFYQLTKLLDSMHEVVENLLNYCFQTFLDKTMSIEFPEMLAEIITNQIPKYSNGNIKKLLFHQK
Sequence of Peroxisome proliferator-activated receptor gamma (Homo sapiens) (P37231 whole entry, looked up): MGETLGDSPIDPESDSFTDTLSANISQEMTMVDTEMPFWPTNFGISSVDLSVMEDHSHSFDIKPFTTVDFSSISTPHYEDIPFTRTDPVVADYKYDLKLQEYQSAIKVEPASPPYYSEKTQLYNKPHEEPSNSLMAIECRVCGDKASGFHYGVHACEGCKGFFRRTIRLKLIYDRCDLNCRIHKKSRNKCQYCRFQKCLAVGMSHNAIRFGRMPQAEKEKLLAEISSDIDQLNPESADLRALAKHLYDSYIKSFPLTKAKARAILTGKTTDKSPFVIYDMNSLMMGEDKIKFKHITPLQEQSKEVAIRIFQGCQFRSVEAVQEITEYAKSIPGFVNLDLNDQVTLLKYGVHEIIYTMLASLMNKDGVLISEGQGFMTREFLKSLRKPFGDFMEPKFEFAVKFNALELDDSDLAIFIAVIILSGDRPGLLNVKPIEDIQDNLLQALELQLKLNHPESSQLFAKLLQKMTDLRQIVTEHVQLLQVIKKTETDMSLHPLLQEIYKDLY
Sequence of guinea pig Sigma Receptor, Non-selective Binding, SIGMAR1 (gene 100135589) (Q60492 whole entry, looked up): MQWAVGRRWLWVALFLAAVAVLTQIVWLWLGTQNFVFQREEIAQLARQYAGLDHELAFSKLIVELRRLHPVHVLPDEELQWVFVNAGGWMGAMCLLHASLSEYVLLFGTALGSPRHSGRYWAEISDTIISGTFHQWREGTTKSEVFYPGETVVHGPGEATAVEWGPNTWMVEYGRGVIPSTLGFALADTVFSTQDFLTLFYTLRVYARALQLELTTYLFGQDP
Sequence of Retinoic acid receptor alpha (Homo sapiens) (P10276 whole entry, looked up): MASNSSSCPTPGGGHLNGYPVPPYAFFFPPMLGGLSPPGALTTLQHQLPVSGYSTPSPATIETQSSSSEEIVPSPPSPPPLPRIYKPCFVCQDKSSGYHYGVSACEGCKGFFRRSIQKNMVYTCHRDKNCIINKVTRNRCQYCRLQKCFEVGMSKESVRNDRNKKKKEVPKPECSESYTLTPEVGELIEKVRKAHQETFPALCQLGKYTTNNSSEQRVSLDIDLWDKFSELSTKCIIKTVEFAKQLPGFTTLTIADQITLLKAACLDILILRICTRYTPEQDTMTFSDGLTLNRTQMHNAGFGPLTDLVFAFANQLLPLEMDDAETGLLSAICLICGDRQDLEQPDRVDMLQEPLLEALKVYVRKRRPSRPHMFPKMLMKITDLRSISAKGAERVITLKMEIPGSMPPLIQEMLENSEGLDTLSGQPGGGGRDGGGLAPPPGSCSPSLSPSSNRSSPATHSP
Sequence of rat Androgen Receptor (AR), Ar (gene 24208) (P15207 whole entry, looked up): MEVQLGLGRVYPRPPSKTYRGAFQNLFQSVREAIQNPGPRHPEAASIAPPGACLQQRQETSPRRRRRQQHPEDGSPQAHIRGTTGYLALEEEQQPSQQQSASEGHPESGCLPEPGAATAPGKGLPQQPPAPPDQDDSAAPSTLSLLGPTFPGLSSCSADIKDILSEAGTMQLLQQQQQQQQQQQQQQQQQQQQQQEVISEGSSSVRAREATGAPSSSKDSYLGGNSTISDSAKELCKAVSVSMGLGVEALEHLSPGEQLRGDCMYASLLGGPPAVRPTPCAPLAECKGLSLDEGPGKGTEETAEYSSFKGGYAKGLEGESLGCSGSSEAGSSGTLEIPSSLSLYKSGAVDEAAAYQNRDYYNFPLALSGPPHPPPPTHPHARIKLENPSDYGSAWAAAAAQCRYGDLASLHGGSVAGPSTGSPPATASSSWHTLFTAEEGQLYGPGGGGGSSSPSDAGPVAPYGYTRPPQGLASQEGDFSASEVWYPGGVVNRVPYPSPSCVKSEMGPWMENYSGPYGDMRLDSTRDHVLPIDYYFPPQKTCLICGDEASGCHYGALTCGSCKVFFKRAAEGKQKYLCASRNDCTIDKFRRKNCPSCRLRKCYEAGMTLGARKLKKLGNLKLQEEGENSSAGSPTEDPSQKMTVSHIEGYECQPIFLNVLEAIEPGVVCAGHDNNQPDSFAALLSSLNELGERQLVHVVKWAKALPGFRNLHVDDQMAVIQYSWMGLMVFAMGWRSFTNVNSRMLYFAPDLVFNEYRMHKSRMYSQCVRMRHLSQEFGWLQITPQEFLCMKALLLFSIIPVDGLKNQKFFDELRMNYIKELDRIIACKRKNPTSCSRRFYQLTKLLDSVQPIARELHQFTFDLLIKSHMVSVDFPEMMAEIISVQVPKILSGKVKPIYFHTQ
Sequence of human Serotonin Transporter (SERT), SLC6A4 (gene 6532) (P31645 whole entry, looked up): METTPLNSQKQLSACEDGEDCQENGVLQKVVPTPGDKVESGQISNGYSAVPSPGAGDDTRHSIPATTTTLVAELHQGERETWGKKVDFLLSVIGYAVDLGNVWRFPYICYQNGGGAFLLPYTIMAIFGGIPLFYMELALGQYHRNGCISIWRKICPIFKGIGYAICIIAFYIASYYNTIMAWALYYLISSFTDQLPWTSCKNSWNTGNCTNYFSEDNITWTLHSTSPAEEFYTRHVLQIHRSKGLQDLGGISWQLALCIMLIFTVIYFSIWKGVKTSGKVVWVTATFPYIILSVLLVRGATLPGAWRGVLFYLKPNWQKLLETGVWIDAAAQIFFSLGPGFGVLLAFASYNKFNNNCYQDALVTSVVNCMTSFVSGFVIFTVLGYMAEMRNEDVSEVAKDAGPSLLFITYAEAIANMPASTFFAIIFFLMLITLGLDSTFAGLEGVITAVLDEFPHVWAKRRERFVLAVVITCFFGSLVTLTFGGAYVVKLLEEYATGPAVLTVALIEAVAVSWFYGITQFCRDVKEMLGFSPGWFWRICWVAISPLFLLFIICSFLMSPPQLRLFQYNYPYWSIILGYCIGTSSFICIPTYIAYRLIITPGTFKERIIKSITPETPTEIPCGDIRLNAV

In the case of `CCCCCCCCN(C)C`, the outcome [1] is reported as “inactive” and the AC50 [2] is reported as 1.88 µM (active).
For `CC(C)C(=O)Nc1ccc([N+](=O)[O-])c(C(F)(F)F)c1`, the outcome [3] was “inactive” and the outcome [2] was “inactive”.
`C[C@@H](Oc1ccc(CNC(=O)c2cccnc2Oc2ccc3c(c2)OCO3)c(F)c1)C(=O)O` was tested, and the AC50 [4] was 13.6 µM (active).
`Cc1nccn1-c1ccc(Sc2cccc(C3(C(N)=O)CCOCC3)c2)cc1` was tested, and the AC50 [2] was 19.7 µM (active), the outcome [5] was “inactive” and the AC50 [6] was 24.3 nM (active). The outcome [4] was “inactive”.
`c1ccc2c(c1)-c1cccc3c1c-2cc1ccccc13` was tested, and the outcome [4] was “inactive”.
With `Cc1ncc([C@@H](CCCCCCc2ccc3c(n2)NCCC3)CC(=O)O)cn1` the AC50 [2] was 14.5 µM (active) and the outcome [4] was “inactive”.
For `OCc1ccccc1`, the outcome [4] was “inactive”.
With `Cc1nc(-c2ccccn2)ncc1C(=O)Nn1cc(C)c2cc(F)ccc21` the outcome [7] was “inactive”.
In the case of `CCCCCCCCCC`, the outcome [2] is reported as “inactive” and the outcome [6] is reported as “inactive”.
For `CC(C)CCCCCCOC(=O)C1CCCCC1C(=O)OCCCCCCC(C)C` (stereo not drawn), the outcome [3] was “inactive”.
For `OCCOCCOCCO`, the AC50 [7] was 108 nM (active) and the outcome [8] was “inactive”.
With `NC(=O)NN=Cc1ccc([N+](=O)[O-])o1` the outcome [4] was “inactive”.
With `CCCCCCCCCCCCCCCCOS(=O)(=O)O` the AC50 [7] was 12500 nM (active), the AC50 [9] was 3.03 µM (active) and the AC50 [4] was 1.64 µM (active).
For `CCn1nc(C)c2c1C(=O)NCC(c1ccc(O)cc1)=N2`, the outcome [2] was “inactive”, the outcome [5] was “inactive” and the outcome [6] was “inactive”. The outcome [4] was “inactive”.
In the case of `C[C@]12C=CC(=O)C=C1CC[C@H]1[C@@H]3C[C@@H](O)[C@](O)(C(=O)CO)[C@@]3(C)C[C@H](O)[C@@]12F`, the AC50 [10] is reported as 0.0746 µM (active) and the outcome [7] is reported as “inactive”.
For `CCCCC(CC)C(=O)OCCOCCOCCOC(=O)C(CC)CCCC` (stereo not drawn), the outcome [3] was “inactive” and the outcome [2] was “inactive”.
`OC[C@H]1O[C@@H]2O[C@H]3[C@H](O)[C@@H](O)[C@@H](O[C@H]4[C@H](O)[C@@H](O)[C@@H](O[C@H]5[C@H](O)[C@@H](O)[C@@H](O[C@H]6[C@H](O)[C@@H](O)[C@@H](O[C@H]7[C@H](O)[C@@H](O)[C@@H](O[C@H]1[C@H](O)[C@H]2O)O[C@@H]7CO)O[C@@H]6CO)O[C@@H]5CO)O[C@@H]4CO)O[C@@H]3CO` was tested, and the outcome [3] was “inactive”.
In the case of `OCC(CO)(CO)CO`, the outcome [7] is reported as “inactive”.
In the case of `C=CCc1cc(S(=O)(=O)c2ccc(O)c(CC=C)c2)ccc1O`, the AC50 [10] is reported as 4.59 µM (active), the AC50 [9] is reported as 4.5 µM (active) and the AC50 [5] is reported as 25 µM (active). For the same molecule, the AC50 [6] was 13200 nM (active) and the AC50 [4] was 0.621 µM (active).
`Cc1cccc(O)c1C` was tested, and the outcome [4] was “inactive”.
In the case of `CC[C@H](C)C(=O)O[C@H]1C[C@H](O)C=C2C=C[C@H](C)[C@H](CC[C@@H](O)C[C@@H](O)CC(=O)O)[C@H]21`, the AC50 [10] is reported as 15.5 µM (active).
For `CCOc1ccc2[nH]cc(C(=O)NCc3ccccc3)c(=O)c2n1`, the outcome [4] was “inactive”.
`CCN(CC)C(=S)SSC(=S)N(CC)CC` was tested, and the AC50 [7] was 700 nM (active), the AC50 [2] was 25 µM (active) and the outcome [6] was “inactive”.
For `CCCCCCCC/C=C\CCCCCCCC(=O)OC[C@@H](O)[C@H]1OC[C@H](O)[C@H]1O`, the outcome [7] was “inactive”.
In the case of `c1ccc(C(O[C@@H]2CCCN(CCc3ccc4c(c3)OCO4)C2)c2ccccc2)cc1`, the outcome [3] is reported as “inactive”, the outcome [10] is reported as “inactive” and the AC50 [2] is reported as 2.6 µM (active). For the same molecule, the AC50 [6] was 943 nM (active) and the outcome [8] was “inactive”.
In the case of `COc1cc(C(C)C)c2c(c1)S(=O)(=O)N(COc1cc(=O)n3cccc(OCCN4CCCCC4)c3n1)C2=O`, the outcome [1] is reported as “inactive”, the AC50 [6] is reported as 4100 nM (active) and the AC50 [4] is reported as 6.25 µM (active).
